Bioassay records deposited in PubChem by Johns Hopkins Ion Channel Center.
KCNQ2 enhance: KCNQ2 (rat) channel potentiation | 310,000 tested, 0.54% active | CHO-K1 KCNQ2, FluxOR thallium flux fluorescence; active compounds read high | B-score at 10 µM | O88943;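 active = fluorescence ratio B-score at least 3 SD of library B-scores, with initial fluorescence B-score within 3 of them, cut at about 5.3 in these data; same plate scores as AID 2156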;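 note: B-score of peak minus minimum over baseline fluorescence ratio after K+ and Tl+ stimulus; positive B-score means potentiation of KCNQ2 with more thallium influx and brighter signal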
KCNQ2 inh: inhibitors of rat KCNQ2 potassium channel | CHO-K1 KCNQ2, FluxOR thallium flux, 20 min; active compounds read low | 310,000 tested, 1.1% active | B-score at 10 µM | AID 2156;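 active = fluorescence ratio B-score at most minus 3 library SDs, with starting brightness B-score within 2 library SDs, cut at about -5.5 in these data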
Starred values were filed as active, the others as inactive; i = inactive; / = no result shown. Hits are enriched below; roughly 1.6% of the tested compounds scored in any of these assays.

SMILES	KCNQ2 enhance	KCNQ2 inh
Cc1cc(OC2CCCCC2)nc(-c2ccccc2O)n1	-5.75	-5.75*
CCCCN(C(=O)c1ccc2c(c1)OCCO2)c1c(N)n(CC(C)C)c(=O)[nH]c1=O	1.09	i
Cc1cccc(NS(=O)(=O)c2ccc(C(=O)NCC(c3ccco3)N3CCCCC3)cc2)c1C (stereo not drawn)	/	i
O=C(Cn1nc(-c2cccc(Cl)c2)ccc1=O)NCC1COCCO1 (stereo not drawn)	0.82	i
CCn1c(SCc2cccc(C)c2)nnc1-c1ccc(C)cc1	-5.98	-5.98*
COc1cccc(NC(=S)N(Cc2ccccn2)Cc2ccccc2Cl)c1	/	i
CCNc1nc(NC(C)C)nc(Oc2ccc(/C=N/O)cc2)n1	/	i
C/C(=N\Nc1ccc(C(=O)O)cc1)c1ccc2c(c1)Nc1ccccc1S2	5.35*	i
CCOC(=O)c1c(CN(C)C)n(-c2ccccc2)c2cc(Br)c(OC)cc12	-6.24	-6.24*
Cc1ccccc1C(=O)c1c[nH]c(C(=O)NCCc2ccccn2)c1	2.46	i
CC1(C)CC(=O)C(C(C2=C(O)CC(C)(C)CC2=O)c2cccs2)C(=O)C1 (stereo not drawn)	6.17*	i
CCCS(=O)(=O)N1CCCC(C(=O)Oc2ccc(C)c(C)c2)C1 (stereo not drawn)	0.34	i
Cc1ccc(OC(=O)c2cccc(S(=O)(=O)N3CCCC3)c2)c(-n2nc3ccccc3n2)c1	/	i
CCOc1ccc(C(=O)CC(NCc2cccs2)C(=O)O)cc1 (stereo not drawn)	1.63	i
OC(CNCc1ccccc1)(c1ccccc1)c1ccccc1	/	i
COC(=O)C(Cc1ccc(OC(=O)c2ccccc2Cl)cc1)N1Cc2ccccc2C1=O (stereo not drawn)	/	i
O=C(NC1CC2CCCC(C1)N2Cc1ccccc1)c1ccc([N+](=O)[O-])cc1 (stereo not drawn)	/	i
COc1ccc(S(=O)(=O)NNC(=O)c2ccc(-n3c(C)ccc3C)cc2)cc1	2.08	i
C/C(=N\NC(=O)c1c[nH]c2ccccc12)c1ccc(C)o1	0.24	i
CC(C)N1CCC(NC(=O)Nc2ccc3c(c2)OCO3)CC1	/	i
CC(=O)Nc1sc2c(c1C#N)CCC(C)C2 (stereo not drawn)	1.82	i
Cc1ccc(C)c(NC(=S)N(Cc2ccco2)C(C)c2cccs2)c1 (stereo not drawn)	/	i
Cc1ccc(C(=O)OCC(=O)N(CCc2ccccc2)Cc2ccccc2)cc1S(=O)(=O)N1CCOCC1	-6.04	-6.04*
CCN(C(=O)CSc1nnnn1-c1ccccc1)C1CCS(=O)(=O)C1 (stereo not drawn)	/	i
Cc1ccc(-c2noc(CCCOc3ccc(Cl)cc3Cl)n2)cc1	-7.26	-7.26*
SMILES	KCNQ2 enhance	KCNQ2 inh
CCn1c(SCC(=O)c2ccccc2)nc2ccccc2c1=O	0.74	i
COc1ccc(-c2csc(N3CCN(c4cc(C)nc5ccccc45)CC3)n2)cc1OC	-6.3	-6.3*
Cc1ccc(C(=O)Oc2ccccc2N2C(=O)C3C4CCC(C4)C3C2=O)cc1 (stereo not drawn)	/	i
Cc1cccc(OCC(=O)NC(=S)Nc2ccccc2N2CCOCC2)c1C	/	i
CCCCOC(=O)C[N+](C)(C)CCOC1CC2CCC1(C)C2(C)C (stereo not drawn)	/	i
Cn1c(=O)c2c(nc(CN3CCN(C(c4ccccc4)c4ccccc4)CC3)n2CCCO)n(C)c1=O	/	i
COc1cccc(CNC(=O)Nc2cccs2)c1	5.67*	i
CC(C)(C)SCCNC(=O)CN(c1ccccc1)S(=O)(=O)c1ccc(F)cc1	/	i
COc1ccc(C(OCC(O)CNC(C)c2ccccc2)c2ccc(OC)cc2)cc1 (stereo not drawn)	/	i
Cc1cc(C)c(S(=O)(=O)N2CCCc3ccccc32)c(C)c1	/	i
N#Cc1ccccc1CSc1nc2ccsc2c(=O)n1Cc1ccccn1	/	i
Cc1cccc(N=Cc2cc(Br)cc(Cl)c2O)c1	9.35*	i
O=C(CSCc1ccccc1)N1CCN(c2cccc(C(F)(F)F)c2)CC1	-6.51	-6.51*
Cn1c(=S)n(CCC(=O)O)c2ccccc21	1.13	i
O=C(NCC1CCCO1)c1ccc(Cl)c(S(=O)(=O)N2CCCCC2)c1 (stereo not drawn)	1.67	i
Fc1ccc(-c2csc(=S)[nH]2)cc1	10.6*	i
Cc1ccc(C(=O)NC2CCN(CC(=O)Nc3ccccc3Cl)CC2)cc1	/	i
CCN(CC)C(=S)SCC(=O)NC12CC3CC(CC(C3)C1)C2	8.78*	i
CCOC(=O)c1ccccc1NC(=O)CSc1nnc(COc2ccccc2C)n1C	-7.1	-7.1*
O=[N+]([O-])c1ccccc1Sc1nccn1Cc1ccccc1	-6.46	-6.46*
COc1ccc(NS(=O)(=O)c2cc(NC(=O)c3ccc(=O)[nH]c3)ccc2N2CCCC2)cc1	/	i
Cc1c(NC2=NC3(CCCCC3)Cc3ccccc32)c(=O)n(-c2ccccc2)n1C	0.57	i
C=CCNC(=O)/C(C#N)=C/c1ccc(C(=O)O)cc1	0.4	i
Cc1sc(NC(=O)COc2ccccc2)c(C#N)c1-c1ccccc1	/	i
Cc1ccc(NC(=S)N2CCC(NC(=O)c3ccc(C)cc3)CC2)cc1	/	i
SMILES	KCNQ2 enhance	KCNQ2 inh
Cc1ccccc1OCc1nnc(SCC(=O)NCc2ccccc2)n1C	/	i
COCCN(C(=S)Nc1cc(C)cc(C)c1)C(C)c1cccs1 (stereo not drawn)	7.98*	i
CC(C)(C)OC(=O)N1CCC[C@H]1c1nnc(SCc2ccccc2)o1	/	i
COC(=O)c1cc(=O)n(Cc2ccc(F)cc2)c(=Nc2ccccc2)s1	-5.8	-5.8*
COc1ccc(CNC(=O)C(c2ccc(C)o2)N(C(=O)c2csnn2)c2ccc(C(C)C)cc2)cc1 (stereo not drawn)	-6.1	-6.1*
CC1=NN(C(=O)c2cccnc2)C(O)(C(F)(F)F)C1 (stereo not drawn)	11.1*	i
COc1cccc(N2CCN(c3ccc4nnc(CCC(=O)Nc5ccc(OC)c(OC)c5)n4n3)CC2)c1	/	i
O=C(C1CCC(=O)N(C2CCCC2)C1)N1CCN(Cc2cccc(Cl)c2)CC1 (stereo not drawn)	/	i
Cc1cccc(C)c1-n1c(C)cc(/C=N\NC(=O)CC(=O)NC2CCCCC2)c1C	8.41*	i
C=CCn1c(SCC(N)=O)nnc1-c1cccc(Br)c1	0.43	i
CC(C)CCSc1nc(N2CCOCC2)c2c(c1C#N)CC(C)(C)OC2	-6.54	-6.54*
Clc1ccc2nc(N3CCNCC3)nc(-c3ccccc3)c2c1	-5.9	-5.9*
COc1ccc(N2CCN(C(=O)Nc3ccccc3C)CC2)cc1	0.93	i
CCn1c(SCc2cccc(F)c2)nnc1-c1ccncc1	0.79	i
CC(C)c1nc(SCC(=O)N2CCCc3ccccc32)c2c(=O)n(C)c(=O)n(C)c2n1	0.99	i
COCc1cc(CN2CCN(C)CC2)c(O)c2ncccc12	/	i
CCOC(=O)c1c(NC(=O)COc2ccc3ccc(=O)oc3c2)sc(C(=O)N(C)C)c1C	/	i
CCOC(=O)N1CCN(C(=O)c2ccc3c(c2)N=C(CC)c2cc(C)ccc2S3)CC1	/	i
COc1ccc(OC)c(S(=O)(=O)N2CCN(c3ccccc3)CC2)c1	0.08	i
C=CCOc1cccc(C(=O)Nc2ncn[nH]2)c1	0.01	i
c1ccc(-c2cc3c(N4CCN(c5ccccc5)CC4)ncnc3s2)cc1	-7.71	-7.71*
